Results on 12 compounds are retold here after PubChem BioAssay (NCATS).

Unmarked numbers belong to inactive results. Inconclusive results are not listed. Calls of active or inactive are those of the source. Unless noted, the call rests on the fitted dose curve; in most records, active means well fitted curve in the direction sought with a large enough effect; inconclusive means small, poorly fitted or top-dose-only effect, or another doubt; inactive means no such curve, though single readings can be large; an effect the other way counts as inactive or inconclusive.

Test [1] in a line: Inducers of the Endoplasmic Reticulum Stress Response (ERSR) in human glioma: Validation (AID 504836). Further: 0% is about no effect. Put shortly: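 ERSR induction read as luciferase luminescence (Bright-Glo, 10 min at room temperature) in stably transfected human U87-MG glioma cells exposed to compounds for 16 h, using GRP78 as sensor.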
Test [2] concerns the target Luciferin 4-monooxygenase (Photinus pyralis) (UniProt P08659). The experiment in a line: Biochemical firefly luciferase enzyme assay for NPC (AID 624030).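 Further: purified P. pyralis luciferase at 10 nM with luciferin and ATP substrate; 0% = DMSO and -100% = full luciferase inhibition by PTC124 control; nearly all actives have a fitted effect of over 70% in size.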 Put shortly: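 Direct inhibition of firefly luciferase enzyme (10 nM final, 50 mM Tris Acetate) assessed by luminescence within 5 minutes. Percent activity scaled between DMSO and PTC124 positive control, with concentration-effect curves classified by fit quality and response.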

The nature of test [3]: S16 Schwann cell PMP22 intronic element firefly luciferase assay (AID 624032). Further: nearly all actives have a fitted effect of over 30% in size. Further: potency means the concentration at half of the fitted maximal effect. The procedure, abridged:
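Luciferase reporter of PMP22 intronic-element expression in stably transfected S16 rat Schwann cells, read by ONE-Glo luminescence after 24 h compound exposure at 37 C. Activity scaled between DMSO (0%) and positive-control PTC124; concentration-effect curves quality-classified.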

Another test relates to 7G8. The experiment in a line: qHTS profiling for inhibitors of Plasmodium falciparum proliferation (AID 504749). Further: nearly all actives have a fitted effect of over 60% in size. Further: potency means the concentration at half of the fitted maximal effect. The note with it: P. falciparum in erythrocytes, SYBR Green DNA, 72 h; series mostly up to 28.7 µM. Put shortly:
(§1)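 In a 72 h erythrocytic culture (37 C, humidified, 5% CO2) at 2.5% hematocrit and 0.3% starting parasitemia, compounds were tested; SYBR Green I in detergent lysis buffer stained parasite DNA overnight.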

The next test relates to ATS95. Described as above. The note with it: P. falciparum in erythrocytes, SYBR Green DNA, 72 h; series mostly up to 28.7 µM. Put shortly:
as §1

The next test has as its system CP260. The test is described as above. The note with it: P. falciparum in erythrocytes, SYBR Green DNA, 72 h; series mostly up to 28.7 µM. Put shortly:
as §1

In a further test the test system is P93_24. Described as above. The note with it: P. falciparum in erythrocytes, SYBR Green DNA, 72 h; series mostly up to 28.7 µM. Put shortly:
as §1

The next test concerns TAB109. The test is described as above. The note with it: P. falciparum in erythrocytes, SYBR Green DNA, 72 h; series mostly up to 28.7 µM. The procedure, abridged: as §1
A further test deals with TAB165. The description is as above. The note with it: P. falciparum in erythrocytes, SYBR Green DNA, 72 h; series mostly up to 28.7 µM. The procedure, abridged: as §1
In another test the test system is W2. Described as above. The note with it: P. falciparum in erythrocytes, SYBR Green DNA, 72 h; series mostly up to 28.7 µM. Put shortly: as §1
The target of test [4] is Peroxisome proliferator-activated receptor delta (Homo sapiens) (UniProt Q03181). The experiment in a line: qHTS assay for small molecule agonists of peroxisome proliferator-activated receptor delta signaling (AID 588534; calls by dose curve;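 further: 0% = DMSO basal wells and 100% = positive control agonist at 10 µM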). The procedure, abridged: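 Titration series tested in agonist mode on beta-lactamase reporter cells; 18 hrs at 37 C after a 5 hr pre-incubation. Readout: CCF4 fluorescence, 2 hrs RT. Hill equation gives EC50 and maximal response.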

The target of test [5] is Vitamin D3 receptor (Homo sapiens) (UniProt P11473). The experiment in a line: qHTS assay for small molecule antagonists of vitamin D receptor signaling (AID 588541; calls by dose curve;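 further: receptor activated by calcitriol during compound treatment; on the % scale 0 is the no-effect control and ±100 the full control effect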). The procedure, abridged: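 Antagonist-mode beta-lactamase reporter assay: HEK293T VDR-UAS-bla cells were exposed to titrated compound alongside 1-alpha,25-dihydroxyvitamin D3 at 3 nM final for 16 h. Values were normalized to the 50 nM agonist control and DMSO basal, with IC50 and efficacy from Hill equation fits.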

Test [6] shares this target. Kind of test: qHTS assay for small molecule agonists of vitamin D receptor signaling (AID 588543; calls by dose curve;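 further: 0% = DMSO basal and 100% = reference agonist control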). Put shortly:
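qHTS in agonist mode: compound titrations stimulate a VDR-driven β-lactamase reporter in HEK293T cells over 16 h at 37 °C. Response normalized to 50 nM 1α,25-dihydroxyvitamin D3 = 100%, DMSO = 0%; Hill fitting gives EC50 and maximal response.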

For test [7], the target named is Thyroid hormone receptor beta (Homo sapiens) (UniProt P10828). Kind of test: qHTS assay for small molecule agonists of thyroid hormone receptor beta signaling (AID 588545; calls by dose curve). The procedure, abridged:
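HEK 293 TR-UAS-bla; agonist mode; 18 hrs, 37 C; CCF4, ex 405/em 460 and 530 nm; norm. T3 10 nM = 100%, DMSO = 0%; Hill fit → EC50, efficacy.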

The target of test [8] is Retinoic acid receptor RXR-alpha (Homo sapiens) (UniProt P19793). Kind of test: qHTS assay for small molecule antagonists of retinoid X receptor alpha signaling (AID 588546; active means well fitted inhibition curve with a large enough effect in the signal ratio, with a control signal flat, not every such curve was filed as active; the % refers to the signal ratio; further: on the % scale 0 is the no-effect control and ±100 the full control effect). The note with it: HEK293T RXRa-UAS-bla, beta-lactamase ratio, antagonist mode. Put shortly: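 Beta-lactamase reporter inhibition, read as CCF4 fluorescence ratio (ex 405, em 460/530 nm) after 2 h at RT. HEK293T UAS-bla cells, 2500/well, were stimulated with 9-cis-RA at 500 or 100 nM final alongside test compound for 18 h at 37 C.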

The subject of the next test is DIV17. Kind of test: qHTS profiling for inhibitors of Plasmodium falciparum proliferation (AID 504749). Further: nearly all actives have a fitted effect of over 60% in size. Further: potency means the concentration at half of the fitted maximal effect. The note with it: P. falciparum in erythrocytes, SYBR Green DNA, 72 h; series mostly up to 28.7 µM. The procedure, abridged: as §1

Sequence of Luciferin 4-monooxygenase (Photinus pyralis) (P08659 whole entry, looked up): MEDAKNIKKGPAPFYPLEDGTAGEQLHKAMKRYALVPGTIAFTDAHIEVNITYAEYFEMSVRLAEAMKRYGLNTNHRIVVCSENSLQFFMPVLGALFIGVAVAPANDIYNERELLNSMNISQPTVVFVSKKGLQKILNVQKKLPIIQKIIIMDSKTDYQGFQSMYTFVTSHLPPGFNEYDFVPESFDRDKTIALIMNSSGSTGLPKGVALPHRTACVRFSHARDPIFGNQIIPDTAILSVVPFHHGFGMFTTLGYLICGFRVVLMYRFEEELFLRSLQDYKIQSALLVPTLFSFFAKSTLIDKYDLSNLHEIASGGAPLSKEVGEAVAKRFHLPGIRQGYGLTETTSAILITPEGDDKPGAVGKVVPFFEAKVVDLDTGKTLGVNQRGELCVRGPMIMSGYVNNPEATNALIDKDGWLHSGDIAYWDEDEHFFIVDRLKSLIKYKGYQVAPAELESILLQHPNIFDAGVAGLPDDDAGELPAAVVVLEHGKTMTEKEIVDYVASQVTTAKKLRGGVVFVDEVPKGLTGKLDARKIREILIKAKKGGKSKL
Sequence of Vitamin D3 receptor (Homo sapiens) (P11473 whole entry, looked up): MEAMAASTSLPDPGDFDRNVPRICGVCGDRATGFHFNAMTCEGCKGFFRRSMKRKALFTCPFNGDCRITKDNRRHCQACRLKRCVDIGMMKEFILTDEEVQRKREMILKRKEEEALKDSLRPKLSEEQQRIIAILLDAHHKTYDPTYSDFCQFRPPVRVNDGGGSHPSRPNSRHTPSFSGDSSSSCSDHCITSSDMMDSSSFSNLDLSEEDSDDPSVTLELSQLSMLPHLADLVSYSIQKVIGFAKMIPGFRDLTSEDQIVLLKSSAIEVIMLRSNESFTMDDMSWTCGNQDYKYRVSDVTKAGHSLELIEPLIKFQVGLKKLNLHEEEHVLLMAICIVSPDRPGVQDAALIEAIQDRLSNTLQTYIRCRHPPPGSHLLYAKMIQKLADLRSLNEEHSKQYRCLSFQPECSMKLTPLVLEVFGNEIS
Sequence of Retinoic acid receptor RXR-alpha (Homo sapiens) (P19793 whole entry, looked up): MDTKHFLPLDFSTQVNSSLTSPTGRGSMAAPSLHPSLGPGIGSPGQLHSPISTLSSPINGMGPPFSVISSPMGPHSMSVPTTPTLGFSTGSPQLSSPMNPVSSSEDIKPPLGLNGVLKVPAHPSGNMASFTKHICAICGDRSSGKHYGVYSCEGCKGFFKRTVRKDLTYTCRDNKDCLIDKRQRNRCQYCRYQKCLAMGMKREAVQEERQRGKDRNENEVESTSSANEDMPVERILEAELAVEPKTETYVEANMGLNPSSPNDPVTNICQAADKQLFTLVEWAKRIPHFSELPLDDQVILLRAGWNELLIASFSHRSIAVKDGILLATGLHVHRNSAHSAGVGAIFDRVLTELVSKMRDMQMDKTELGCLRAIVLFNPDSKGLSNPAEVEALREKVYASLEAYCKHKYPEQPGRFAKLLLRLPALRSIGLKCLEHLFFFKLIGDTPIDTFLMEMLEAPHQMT
Sequence of Thyroid hormone receptor beta (Homo sapiens) (P10828 whole entry, looked up): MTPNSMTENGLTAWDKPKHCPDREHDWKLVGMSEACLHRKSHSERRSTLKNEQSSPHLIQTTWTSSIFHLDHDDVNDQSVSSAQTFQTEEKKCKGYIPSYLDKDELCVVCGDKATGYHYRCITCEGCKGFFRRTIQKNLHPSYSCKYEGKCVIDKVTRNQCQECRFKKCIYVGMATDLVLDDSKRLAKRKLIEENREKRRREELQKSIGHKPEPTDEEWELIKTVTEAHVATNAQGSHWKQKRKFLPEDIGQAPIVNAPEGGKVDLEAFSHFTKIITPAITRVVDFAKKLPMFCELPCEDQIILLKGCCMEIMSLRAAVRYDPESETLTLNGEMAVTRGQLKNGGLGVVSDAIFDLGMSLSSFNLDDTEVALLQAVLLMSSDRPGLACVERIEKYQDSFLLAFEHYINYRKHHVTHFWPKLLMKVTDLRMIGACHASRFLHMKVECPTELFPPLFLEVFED
Sequence of Peroxisome proliferator-activated receptor delta (Homo sapiens) (Q03181 whole entry, looked up): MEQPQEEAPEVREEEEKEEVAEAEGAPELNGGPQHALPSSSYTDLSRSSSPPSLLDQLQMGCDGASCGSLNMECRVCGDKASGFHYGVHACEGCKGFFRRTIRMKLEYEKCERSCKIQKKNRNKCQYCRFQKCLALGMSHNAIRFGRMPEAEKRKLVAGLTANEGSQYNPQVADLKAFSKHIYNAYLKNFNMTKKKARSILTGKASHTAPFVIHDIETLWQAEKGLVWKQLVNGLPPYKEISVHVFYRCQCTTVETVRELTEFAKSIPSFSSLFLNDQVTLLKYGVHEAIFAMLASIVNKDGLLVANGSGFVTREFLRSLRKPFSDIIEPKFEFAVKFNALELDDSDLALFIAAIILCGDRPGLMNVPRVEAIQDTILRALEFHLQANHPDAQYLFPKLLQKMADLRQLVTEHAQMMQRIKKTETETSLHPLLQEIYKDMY

As for `Cc1ccccc1/C=C/C1=NCCN1`, in test [1], the call was inactive.

Regarding `CC(CO)NC(=O)C1C=C2c3cccc4[nH]cc(c34)CC2N(C)C1` (stereo unspecified), the Potency entry (in test [2]; in test [3]; with 7G8; with ATS95; in the test on CP260; in the test with P93_24) was “inactive” in each case. In addition, the Potency result with TAB109, in the test with TAB165 and in the test on W2 was “inactive” throughout.

Consider `C#CCN1CC(=O)N(COC(=O)[C@@H]2[C@@H](C=C(C)C)C2(C)C)C1=O`, for which the compound was classed as inactive in [4] and in [6]. Also, the Potency result (in test [5]; in [7]; in the test with 7G8; in the test with ATS95; with CP260; with DIV17) was “inactive” throughout. Also, the Potency entry with P93_24, in the test with TAB109, in the test on TAB165 and with W2 was “inactive” throughout. For the same compound, the max response in test [8] was -19.9%.

For the compound `CC(=O)Oc1ccc2c3c1OC1[C@@H](OC(C)=O)C=C[C@H]4[C@H](C2)N(C)CC[C@]314` (stereo partly specified), the Potency entry in the test with ATS95, in the test on CP260, in the test on P93_24, in the test with TAB109, in the test with TAB165 and with W2 was “inactive” throughout.

`CCCCCCC(=O)O[C@H]1CC[C@H]2[C@@H]3CCC4CC(=O)C=C(C)[C@]4(C)[C@H]3CC[C@]12C` (stereo partly specified): the Potency entry (in [2]; in the test with ATS95; with P93_24; in the test with TAB109; with TAB165) was “inactive” in each case. The Potency in the test with 7G8 is 8.91 µM (active); in the test with W2 it was 7.57 µM (active).

In the case of `CC1CC[C@@]2(NC1)OC1CC3C4CC[C@@H]5CC(O)CC[C@@]5(C)C4CC[C@]3(C)C1C2C` (stereo partly specified), the Potency with 7G8 is 12.6 µM (active). Moreover, the Potency result with ATS95 and in the test on TAB109 was “inactive” in each case.

Turning to `C[C@@H](N)[C@@H](O)c1ccc(O)c(O)c1`, the Potency entry in the test with 7G8, in the test on ATS95, with CP260, in the test with DIV17, in the test on P93_24 and in the test on TAB109 was “inactive” throughout. For the same compound, the Potency result with TAB165 and with W2 was “inactive” each time.

Turning to `CC#CCOC(=O)c1c(C)nc2sc3c(c2c1N)CCC(O)C3` (stereo unspecified), the call in test [1] was inactive.

Take `CCCC(C)C1(CC)C(=O)NC(=S)NC1=O` (stereo unspecified): the Potency entry (in [3]; in the test with ATS95; in the test with CP260; in the test with DIV17; with P93_24; in the test on TAB109) was “inactive” in each case. For the same compound, in the test with TAB165, the Potency result was “inactive”. Moreover, in the test with W2, the Potency is 9.53 µM (active).

Consider `C=C1CC2C(CC[C@]3(C)C(=O)CCC23)[C@]2(C)C=CC(=O)C=C12` (stereo partly specified), for which the Potency result (in [2]; in the test on ATS95; with DIV17; with P93_24; with TAB109; in the test on TAB165) was “inactive” each time. The Potency in [3] is 11.4 µM (active).

Take `CC[C@@H](C)[C@H]1O[C@]2(CC[C@H]1C)C[C@@H]1C[C@@H](CC=C(C)[C@@H](O[C@H]3C[C@H](OC)[C@@H](O[C@H]4C[C@H](OC)[C@@H](O)[C@H](C)O4)[C@H](C)O3)[C@@H](C)C=CC=C3CO[C@@H]4[C@H](O)C(C)=C[C@@H](C(=O)O1)[C@]34O)O2`: the result in [1] was inactive.

For the compound `C[C@]12CCC3C(CCC4=C(Cl)C(=O)CC[C@@]43C)C1CCC2O` (stereo partly specified), the Potency entry (in [2]; in the test on ATS95; in the test on CP260; in the test with DIV17; with P93_24; in the test on TAB165) was “inactive” each time. The Potency entry with W2 is “inactive”.
